Source: PubChem BioAssay (NCATS)
Results filed as inconclusive are left out. Where a call stands in place of a potency, no number is given. A number with no mark means an inactive call. Active and inactive are the calls of the source. Calls follow the shape of the dose curve; as a rule, active = well fitted inhibition curve with a large enough effect; inconclusive = small, poorly fitted or top-dose-only effect; inactive = flat fitted curve, though single readings scatter.

Molecular target: Phospholipid hydroperoxide glutathione peroxidase GPX4 (Homo sapiens) (UniProt P36969)
Sequence (P36969 whole entry, looked up): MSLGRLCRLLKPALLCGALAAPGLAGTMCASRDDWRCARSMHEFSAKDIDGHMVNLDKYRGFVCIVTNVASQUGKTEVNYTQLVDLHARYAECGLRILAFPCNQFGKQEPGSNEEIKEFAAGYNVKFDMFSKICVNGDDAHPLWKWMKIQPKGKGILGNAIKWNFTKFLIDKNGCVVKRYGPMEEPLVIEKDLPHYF
Assay: Primary qHTS Assay for Inhibitors of Recombinant Selenoprotein Glutathione Peroxidase 4 (GPX4) (AID 1845192); also: nearly all actives have a fitted effect of over 65% in size
Conditions: recombinant GPX4, GR-coupled NADPH fluorescence, 15 min; series mostly up to 50 µM; activity change, negative = inhibition: at the top concentration
Summary of the method: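 GR-coupled assay: recombinant GPX4 preincubated 30 min with compound at room temperature; final 200 nM GPX4, 1 mM GSH, 0.5 mM cumene hydroperoxide, 0.5 mM NADPH, 100 nM GR, 0.01% BSA, pH 7.5 Tris. NADPH fluorescence (340/450 nm) read at 0 and 15 min.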

SMILES	Potency	activity change, negative = inhibition	outcome
CCN(CC)CCNC(=O)c1ccc(N)cc1	inactive	–	–
Clc1ccc(C(c2ccc(Cl)cc2)n2cc[n+](CC(OCc3ccc(Cl)cc3Cl)c3ccc(Cl)cc3Cl)c2)cc1 (centres undefined)	–	-22.4%	–
COc1ccc(-n2c(C)c([N+](=O)[O-])c3ccc(O)cc32)cc1	–	2.62%	–
CN(C)Cc1cccc(N=C(c2ccccc2)c2c(O)[nH]c3cc(C(=O)N(C)C)ccc23)c1	–	-8.83%	–
O=C(O)CCc1nc(-c2ccccc2)c(-c2ccccc2)o1	inactive	–	–
CN(C)CCC(c1ccccc1)c1ccccn1 (centres undefined)	inactive	–	–
OC[C@@H](O)[C@H](O)[C@H](O)[C@@H](O)CO	–	–	inactive
Clc1ccc(Cn2c(CN3CCCC3)nc3ccccc32)cc1	inactive	–	–
CC1=C(/C=C/C(C)=C/C=C/C(C)=C/C(=O)Nc2ccc(O)cc2)C(C)(C)CCC1	inactive	–	–
CC(=O)OC1C(C)OC(Oc2c(-c3ccc(O)cc3)oc3cc(O)cc(O)c3c2=O)C(O)C1OC(C)=O (centres undefined)	–	-16.6%	–
COc1cccc(-c2cc(=O)c3ccccc3o2)c1N	inactive	–	–
CC(C)NCC(O)COc1cccc2[nH]ccc12 (centres undefined)	inactive	–	–
CCN1CCC[C@H]1CNC(=O)c1cc(S(N)(=O)=O)ccc1OC	inactive	–	–
Cc1ccc(/C=N/NC(=O)c2ccccc2Oc2ccccc2)o1	–	-12.6%	–
CCCNC(=O)NS(=O)(=O)c1ccc(Cl)cc1	inactive	–	–
NCCS	inactive	–	–
CCN(CC)CCOC(=O)c1ccc(N)cc1	–	-1.88%	–
COc1ccccc1N1CCN(CCCNc2cc(=O)n(C)c(=O)n2C)CC1	inactive	–	–
COc1ncc(-c2ccc3nccc(-c4ccnnc4)c3c2)cc1NS(=O)(=O)c1ccc(F)cc1F	–	-9.42%	–
